“And” between values parts separate entries of the source, which are not always exact repeats. Identical values can stand only once. The whole screen tested about 300,000 compounds, of which about 3,200 (1.1%) were called active.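 The calls were made as follows: active = inhibition above the campaign mean inhibition plus 3 SD (cut at about 35% in these data); inactive = the rest.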 The full list was thinned out, with actives kept by preference.
What follows are molecules tested against Glutathione S-transferase omega-1 (Homo sapiens) (UniProt P78417) (assay: inhibitors of recombinant GSTO1, primary screen, counter-screen for RBBP9 inhibitor project, biochemical, fluorescence polarization (AID 1974;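 also: 0% = GSTO1-1 with DMSO and 100% = wells lacking GSTO1-1 enzyme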)). Conditions: recombinant GSTO1, activity-based probe fluorescence polarization; at 5.96 µM; stronger effect = higher value.
Sequence of Glutathione S-transferase omega-1 (Homo sapiens) (P78417 whole entry, looked up): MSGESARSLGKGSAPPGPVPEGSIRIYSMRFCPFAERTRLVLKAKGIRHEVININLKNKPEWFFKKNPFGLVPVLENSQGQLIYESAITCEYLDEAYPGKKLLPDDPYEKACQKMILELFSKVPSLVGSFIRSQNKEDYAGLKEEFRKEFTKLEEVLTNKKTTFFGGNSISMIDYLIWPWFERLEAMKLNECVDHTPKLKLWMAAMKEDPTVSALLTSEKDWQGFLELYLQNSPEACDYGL
For `Cc1onc(C(=O)NN)c1-c1csc(COc2ccccc2)n1`, the inhibition was 10.4% (inactive).
For `COc1ccccc1CC(=O)NCCc1c[nH]c2ccccc12`, the inhibition was 5.81% (inactive).
`O=C(CN1C(=O)NC2(CCCC2)C1=O)OCCOc1ccc(F)cc1` was tested, and the inhibition was 8.87% (inactive).
In the case of `O=C(OCC1O[C@@H](OC(=O)c2cc(O)c(O)c(O)c2)[C@@H](OC(=O)c2cc(O)c(O)c(O)c2)[C@@H](OC(=O)c2cc(O)c(O)c(O)c2)[C@@H]1OC(=O)c1cc(O)c(O)c(O)c1)c1cc(O)c(O)c(O)c1` (some centres undefined), the inhibition is reported as 43.9% (active).
`O=C(CSc1cccc2cccnc12)N/N=C/c1cccnc1` was tested, and the inhibition was 36.6% (active).
With `CC(C)c1ccc(S(=O)(=O)N2CCN(C(=O)CN3C(=O)NC(C)(c4ccccc4)C3=O)CC2)cc1` (centres undefined) the inhibition was 4.89% (inactive).
With `O=C(OCC1OC(Oc2ccc(O)cc2)C(O)C(O)C1O)c1ccccc1` (centres undefined) the inhibition was -6.08% (inactive).
With `COc1ccc(C(=O)NCC(=O)N/N=C/c2ccc([N+](=O)[O-])s2)cc1OC` the inhibition was 27.8% (inactive).
With `Cc1cc(Cl)c(S(=O)(=O)NCC2CCCO2)cc1OCC(N)=O` (centres undefined) the inhibition was -0.4% (inactive).
For `Cc1ccccc1Cn1c(=O)[nH]c2ccccc21`, the inhibition was 8.19% (inactive).
For `O=S(=O)(Nc1ccc(OC(F)(F)F)cc1)c1cccc2nonc12`, the inhibition was 10.2% (inactive).
With `CCC1(c2ccccc2)NC(=O)N(CC(=O)Nc2ccccc2C(=O)NC2CCCC2)C1=O` (centres undefined) the inhibition was 8.02% (inactive).
In the case of `CCOc1ccc(NC(=O)CSc2nc3c(c(=O)n2-c2ccccc2OC)SCC3)cc1`, the inhibition is reported as 9.5% (inactive).
`c1ccc(CSc2nnc(-c3ccco3)c(-c3ccco3)n2)cc1` was tested, and the inhibition was 59.8% (active).
In the case of `O=C(Nc1ccc(S(=O)(=O)Nc2nccs2)cc1)c1cc(=O)[nH]c2ccccc12`, the inhibition is reported as -5.17% (inactive).
For `Cc1cc2nc3c(=O)n(Cc4ccccc4)c(=O)[nH]c3nc2cc1N`, the inhibition was 44.9% (active).
With `Cc1ccc(-c2nn(-c3ccc(F)cc3)cc2C(=O)NCC(c2cccs2)N2CCOCC2)cc1` (centres undefined) the inhibition was -3.34% (inactive).
For `CN(C)C(=O)N=NC(=O)N(C)C`, the inhibition was 1.15% (inactive).
`O=C(O)Cc1csc(-c2cccc(Oc3ccccc3)c2)n1` was tested, and the inhibition was 2.72% (inactive) and 8.12% (inactive).
With `Cc1ccc(SCC2=NNC(=O)C2)cc1` the inhibition was 42.2% (active).
In the case of `CSc1ccc(NC(=O)/C=C/C(=O)O)cc1`, the inhibition is reported as 0.81% (inactive).
In the case of `CC1(C)Cc2ccccc2-c2[nH]c(=S)[nH]c(=O)c21`, the inhibition is reported as 3.5% (inactive).
`CCOC(=O)c1cnc2nc(SCc3ccccc3Cl)[nH]n2c1=O` was tested, and the inhibition was -25.6% (inactive).
With `CCOC(=O)N1CCC(NC(=O)COc2cc(=O)n(C)c3ccccc23)CC1` the inhibition was -3.88% (inactive).

Reference: PubChem BioAssay AID1974 (The Scripps Research Institute Molecular Screening Center, 2009)
